Reference: PubChem BioAssay AID1159580 (chemical genetic matrix, 2015)
The campaign covered roughly 5,500 compounds. About 2,000 (36%) were called active. Another 18% or so got no clear call; they are omitted. Rule as the data show it: active = normalized growth mostly below about 0.91 (no sharp cut-off); inconclusive = no clear call, values can overlap the other calls; inactive = mostly above about 0.92. The list shows a part of the results.

Experiment: chemical genetic growth profiling, strain panel (AID 1159580);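 also: tested at 20 µM; growth read once vehicle control cultures reached saturation at 30 °C; 1 = growth at the plate median or of vehicle wells; lower values mean less growth of the strain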
Conditions: growth OD
[1] = S. cerevisiae deletion strains, locus YAL013W, strain DEP1, stronger effect = lower value
[2] = S. cerevisiae deletion strains, locus YBR229C, strain ROT2, stronger effect = lower value
[3] = S. cerevisiae deletion strains, locus YDL101C, strain DUN1, stronger effect = lower value
[4] = S. cerevisiae deletion strains, locus YDL134C, strain PPH21, stronger effect = lower value
[5] = S. cerevisiae deletion strains, locus YDR150W, strain NUM1, stronger effect = lower value
[6] = S. cerevisiae deletion strains, locus YEL061C, strain CIN8, stronger effect = lower value
[7] = S. cerevisiae deletion strains, locus YGR078C, strain PAC10, stronger effect = lower value
[8] = S. cerevisiae deletion strains, locus YHR030C, strain SLT2, stronger effect = lower value
[9] = S. cerevisiae deletion strains, locus YHR087W, strain rtc3, stronger effect = lower value
[10] = S. cerevisiae deletion strains, locus YJR043C, strain POL32, stronger effect = lower value
[11] = S. cerevisiae deletion strains, locus YJR075W, strain HOC1, stronger effect = lower value
[12] = S. cerevisiae deletion strains, locus YLR039C, strain RIC1, stronger effect = lower value
[13] = S. cerevisiae deletion strains, locus YLR058C, strain SHM2 (second series), stronger effect = lower value
[14] = S. cerevisiae deletion strains, locus YLR085C, strain ARP6, stronger effect = lower value
[15] = S. cerevisiae deletion strains, locus YLR262C, strain YPT6, stronger effect = lower value
[16] = S. cerevisiae deletion strains, locus YML094W, strain GIM5, stronger effect = lower value
[17] = S. cerevisiae deletion strains, locus YMR219W, strain ESC1, stronger effect = lower value
[18] = S. cerevisiae deletion strains, locus YMR263W, strain SAP30, stronger effect = lower value
[19] = S. cerevisiae deletion strains, locus YMR307W, strain GAS1, stronger effect = lower value
[20] = S. cerevisiae deletion strains, locus YNL153C, strain GIM3, stronger effect = lower value
[21] = S. cerevisiae deletion strains, locus YNL298W, strain CLA4 (second series), stronger effect = lower value
[22] = S. cerevisiae deletion strains, locus YNL322C, strain KRE1, stronger effect = lower value
[23] = S. cerevisiae deletion strains, locus YNR030W, strain Alg12, stronger effect = lower value
[24] = S. cerevisiae deletion strains, locus YPL055C, strain LGE1, stronger effect = lower value
[25] = S. cerevisiae deletion strains, locus YPL241C, strain CIN2, stronger effect = lower value
[26] = S. cerevisiae deletion strains, locus YPR135W, strain CTF4, stronger effect = lower value
[27] = S. cerevisiae strains, strain wild type, stronger effect = lower value
[28] = S. cerevisiae deletion strains, locus YJL187C, strain SWE1, stronger effect = lower value

Measured: normalized growth

CCOC(=O)c1sc(S(C)(=O)=O)c2c1CCCC2O (stereo unspecified)
inactive: [1] 1.02 | [2] 1 | [3] 0.995 | [4] 1.01 | [5] 0.95 | [6] 1.02 | [7] 1 | S. cerevisiae deletion strains, locus YGR229C, strain SMI1, stronger effect = lower value 1 | [8] 1.03 | [9] 0.995 | [10] 0.98 | [11] 1.01 | S. cerevisiae deletion strains, locus YKL190W, strain CNB1, stronger effect = lower value 1 | [12] 1.05 | [13] 1.01 | [14] 1.08 | [15] 1.04 | [16] 1.03 | [17] 1.01 | [18] 1.04 | [19] 1.08 | [20] 1 | [21] 1.03 | [22] 1.02 | [23] 1.03 | [24] 0.952 | [25] 1.02 | [26] 1.05 | [27] 1.01

CCOC(=O)c1sc(SC(C)C)c2c1CCCC2=O
inactive: [1] 0.979 | [2] 0.969 | [3] 0.973 | [5] 1.06 | [7] 0.982 | [9] 0.978 | [10] 1.02 | [11] 0.93 | [13] 0.974 | [15] 0.864 | [16] 0.911 | [17] 0.969 | [18] 1.03 | [20] 0.978 | [22] 0.97 | S. cerevisiae deletion strains, locus YOL006C, strain TOP1, stronger effect = lower value 0.738 | [24] 1.04 | [26] 0.762 | [27] 0.951
active: [4] 0.82 | [6] 0.795 | [8] 0.53 | [28] 0.851 | [12] 0.785 | [14] 0.646 | [21] 0.835 | [23] 0.884 | [25] 0.801

Cn1[nH]c(=O)cc1C(=O)NN
inactive: [1] 1 | [2] 1.02 | [3] 1 | [4] 0.996 | [5] 1.01 | [6] 1.03 | [7] 1 | [8] 1.11 | [9] 1 | [28] 0.998 | [10] 1.01 | [11] 0.992 | [12] 0.998 | [13] 0.985 | [14] 0.978 | [15] 1.11 | [16] 0.99 | [17] 1 | [18] 0.991 | [19] 0.899 | S. cerevisiae deletion strains, locus YNL128W, strain TEP1, stronger effect = lower value 0.981 | [20] 1.05 | [21] 1.03 | [22] 0.995 | [23] 1.01 | [24] 0.995 | [25] 0.992 | [26] 1.12 | [27] 0.986
